# Source: PubChem BioAssay
# Test system: XIP peptide (Xip251-270)
# Test: small-molecule binders of XIP peptide, primary screen, biochemical, small-molecule microarray, fluorescence 635/667 nm, 0.5 µg/mL protein (AID 1183)
# Details: small-molecule microarray binding, fluorescence 635 nm; higher = more signal
row,SMILES,composite z-score
1,O=C1[C@@H]2[C@@H](CC(COc3ccccc3)=C([C@H](O)CCc3ccccc3)[C@@H]2CO)C(=O)N1Cc1ccccc1,0.73
2,O=C(NCC(O)CO)[C@@]1(CCS(=O)(=O)c2ccccc2)N=C(c2ccc(OCCCO)cc2)O[C@H]1c1ccccc1 (stereo not given in full),0.0777
3,CN(C)c1ccc(C(O)C2C=CC3C(=O)N(Cc4ccccc4)C(=O)C3N2n2cnnc2)cc1 (stereo not given),-0.23
4,COCCOC(=O)N1C(=O)[C@@]2(c3cc(C#CCC(C(=O)OC)C(=O)OC)ccc31)[C@H](C(=O)Nc1nc3ccccc3s1)[C@H]1C(=O)O[C@H](c3ccccc3)[C@H](c3ccccc3)N1[C@@H]2c1ccc(OCCO)cc1,0.768

# Test system: not listed separately
# Test: Plasmodium falciparum growth inhibition, primary screen, strain 3D7, DAPI fluorescence, 100 nL (AID 1184);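 note: parasites grown inside human red blood cells in medium with human serum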
# Details: P. falciparum 3D7 growth, 3 d, higher = more signal
row,SMILES,z-score
1,CCCC[C@H]1OB(O)C[C@H]2C1=C(COc1ccccc1)C[C@H]1C(=O)C=CC(=O)[C@H]12,-0.948
2,COCCOC(=O)N1C(=O)[C@@]2(c3ccccc31)[C@H](C(=O)N1CCN(c3ncccn3)CC1)[C@H]1C(=O)O[C@H](c3ccccc3)[C@H](c3ccccc3)N1[C@@H]2c1ccccc1OCCO,-1.99
3,COC(=O)[C@@]1(Cc2ccccc2)[C@H]2c3cc(C(=O)N(C)C)n(CCO)c3C[C@H]2CN1C(=O)c1ccccc1,1.1
4,[N-]=[N+]=Nc1ccccc1[C@@H]1OC(c2ccc(OCCCO)cc2)=N[C@]1(Cc1ccccc1)C(=O)NCCN1CCOCC1,-2.65
5,COc1cc(C(O)C2C=CC3C(=O)N(c4ccccc4)C(=O)C3N2Nc2ccccc2)cc(OC)c1OC (stereo not given),0.808
6,C=CCC(OC(C)=O)[C@@H]1[C@@H](N(Cc2ccc(-c3ccccc3)cc2)C(=O)c2cccc3ccccc23)c2cc(OCCCO)ccc2N1C(=O)Cc1ccc(OC)cc1 (stereo not given in full),-1.38
7,Cc1ccc(N2C(=O)c3ccccc3[C@](C)(C(=O)NCCCN(C)C)[C@@H]2c2ccc(CO)cc2)nc1,0.165
8,CCOC(=O)C[C@H]1[C@H](OC(=O)Cc2ccc3c(c2)OCO3)[C@@H](NC(=O)Cc2ccc(OC)cc2)c2cc(OCCCO)ccc2N1C(=O)Cc1ccc(OC)cc1,-1.99
9,O=C1N(CCS(=O)(=O)c2ccccc2)c2ccccc2C[C@]12N=C(c1ccc(OCCCO)cc1)O[C@@H]2c1ccccc1,-2.3
10,C=CCOC(=O)[C@@H]1[C@H]2C(=O)O[C@H](c3ccccc3)[C@H](c3ccccc3)N2[C@H](c2ccc(OCCOC(=O)[C@H]3C[C@H]4C(=O)N5CCC[C@H]5C(=O)N4[C@H]3c3cccc(OCCO)c3)cc2)[C@@]12C(=O)Nc1ccc(I)cc12,-0.441
11,COc1ccc([Si](C)(C)[C@H]2[C@H](CC(=O)N3Cc4ccccc4C[C@H]3CO)O[C@@]3(C(=O)N(c4ccccc4)c4ccccc43)[C@@H]2C)cc1,-2.01
12,CCN(CC)c1ccc(N2CC=CC34O[C@@H]5C=CCCOC(=O)C5[C@H]3C(=O)N(C(C)CO)[C@@H]4C2=O)cc1 (stereo not given in full),0.479
13,COCCOC(=O)N1C(=O)[C@@]2(c3cc(C#CC4(O)CCCCCC4)ccc31)[C@H](c1ccc(O)cc1)N1[C@H](c3ccccc3)[C@H](c3ccccc3)OC(=O)[C@H]1[C@@H]2C(=O)N1CCCCCCC1,-1.74
14,COC(=O)[C@@]1(Cc2ccc(F)cc2)[C@H]2c3cc(C(=O)N(C)C)n(C)c3C[C@H]2CN1C(=O)c1ccccc1,0.386
15,O=C(NC1CC1)[C@@H]1c2ccccc2C(=O)N(Cc2cc(C(F)(F)F)cc(C(F)(F)F)c2)[C@H]1c1ccc(CO)cc1,-1.54
16,COc1ccc(C(O)C2C=CC3C(=O)NC(=O)C3N2Nc2ccc(Cl)cc2Cl)c2ccccc12 (stereo not given),-0.605
17,O=C(NCCN1CCOCC1)[C@@H]1c2ccccc2C(=O)N(Cc2ccccc2C(F)(F)F)[C@H]1c1ccc(CO)cc1,-1.16
18,CN(C)CCCCNC(=O)[C@H]1C[C@H]2C(=O)N3CCC[C@H]3C(=O)N2[C@H]1c1cccc(OCCO)c1,0.0172

row,SMILES,z-score
1,COc1ccc(CCNC(=O)[C@@H]2c3ccccc3C(=O)N(Cc3ccccc3OC)[C@H]2c2ccc(CO)cc2)cc1,-0.996
2,CC(C)OC(=O)CC(=O)CC(O)c1cccc([N+](=O)[O-])c1 (stereo not given),-0.165
3,CCOC(=O)C[C@H]1[C@H](OC(=O)c2cc3ccccc3oc2=O)[C@@H](NC(=O)CC(C)C)c2cc(OCCCO)ccc2N1C(=O)Cc1ccc(OC)cc1,-2.45
4,CC1=C([C@H](O)CCc2ccccc2)[C@H](CO)n2c(=O)n(-c3ccccc3)c(=O)n2C1,0.0483
5,CC(C)(C)N1CC=CC23O[C@@H]4C=CCCOC(=O)C4[C@H]2C(=O)N(CCCCCCO)[C@@H]3C1=O (stereo not given in full),-0.143
6,CCCCCC1=C2CNC(CC(C)C)(C(=O)OC)C=C2C(C)C1=O (stereo not given),-0.282
7,O=C1C=C(c2ccccc2)C(=O)C2=C1CC([C@H]1Oc3ccccc3S(=O)(=O)N3CCC[C@@H]13)=CC2,-3.16
8,O=C1C[C@@](C(=O)O)(c2ccc([N+](=O)[O-])cc2)[C@@H](c2ccc(CO)cc2)N1C1CCCCC1,-1.13
9,CO[C@H]1O[C@H](CO)[C@@H](OC(=O)Nc2ccccc2-c2ccccc2)[C@H](OC(=O)Nc2ccccc2)[C@H]1OC(=O)Nc1ccccc1,-2.14
10,O=C1c2ccccc2[C@@]2(Cc3ccccc3N(Cc3ccccc3)C2=O)[C@H](c2ccc(CO)cc2)N1Cc1ccccc1Cl,0.689
11,CCCNC(=O)[C@@]1(c2ccc([N+](=O)[O-])cc2)CC(=O)N(C(C)C)[C@@H]1c1ccc(CO)cc1,-0.379
12,[N-]=[N+]=Nc1ccccc1C[C@@]1(C(=O)NCC(O)CO)N=C(c2ccc(OCCCO)cc2)O[C@@H]1c1ccccc1 (stereo not given in full),-1.45
13,CC(C)C[C@@H]1NC(=O)[C@@H]2C[C@H](C(=O)NCCCCCCNC(=O)CS)[C@H](c3cccc(OCCO)c3)N2C1=O,-0.0654
14,CC(=O)NCCCC[C@@H]1NC(=O)[C@H]2C[C@@H](C(=O)NCCCCCCNC(=O)CS)[C@@H](c3cccc(OCCO)c3)N2C1=O,0.287
15,O=C1[C@@H]2[C@@H](CC(COc3ccccc3)=C([C@H](O)CCc3ccccc3)[C@@H]2CO)C(=O)N1Cc1ccccc1,-0.0811
16,O=C(NCC(O)CO)[C@@]1(CCS(=O)(=O)c2ccccc2)N=C(c2ccc(OCCCO)cc2)O[C@H]1c1ccccc1 (stereo not given in full),-2.02
17,CN(C)c1ccc(C(O)C2C=CC3C(=O)N(Cc4ccccc4)C(=O)C3N2n2cnnc2)cc1 (stereo not given),0.736
18,COCCOC(=O)N1C(=O)[C@@]2(c3cc(C#CCC(C(=O)OC)C(=O)OC)ccc31)[C@H](C(=O)Nc1nc3ccccc3s1)[C@H]1C(=O)O[C@H](c3ccccc3)[C@H](c3ccccc3)N1[C@@H]2c1ccc(OCCO)cc1,-1.85
